Bioassay records deposited in PubChem BioAssay by Sanford-Burnham Center for Chemical Genomics.
This is a sample that favours compounds with a hit; in the whole collection about 3.9% have one here.
TWEAK-Fn14 inh – inhibitors of TWEAK-Fn14 signaling, primary screen, luciferase reporter cells, uHTS. TWEAK-stimulated Fn14 reporter cells, luciferase luminescence, 8 h. inhibition, % at 10 µM. 2% of 360,000 active. AID 1159606, 2016; in the data active = inhibition above about 50%
Peg3 promoter – Peg3 promoter-driven luciferase inhibitors, primary screen, cell-based, HeLa, luciferase luminescence; HeLa PEG-Prom luciferase reporter, overnight; 1.7% of 360,000 active; inhibition, % at 20 µM;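 active = inhibition of at least 50% at 20 µM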
KKLEB cytotox – cytotoxicity in KKLEB CF airway cells, primary screen, cytotoxicity control for CF NF-kB inhibitor project, cell-based, uHTS, fluorescence assay plates; activity change (cytotoxicity), % at 5 µM; KKLEB CF airway cells viability, ATPlite luminescence, overnight; hits give low values; cells stimulated with P. aeruginosa culture filtrate; 0.36% of 360,000 active;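 active = corrected activity change at or below -50% at 5 µM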
CF NFkB block – inhibitors of PAF-induced NF-kB signaling, primary screen, cell-based, GFP fluorescence, uHTS; KKLEB NF-kB-GFP reporter, GFP fluorescence overnight; inhibition, % at 5 µM; 0.86% of 360,000 active; AID 588850, 2011;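 active = at least 50% inhibition at 5 µM, scaled per plate between neutral and stimulator controls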;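 note: PAF is a Pseudomonas aeruginosa culture filtrate used as stimulus; plate controls were PAF-stimulated DMSO wells for no effect and unstimulated DMSO wells for full effect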
HIF-2a block – HIF-2a reporter inhibitors, primary screen, luminescence, 786-0 RCC cells | 786-0 RCC cells HIF-2a reporter, luciferase luminescence, overnight | 0.72% of 360,000 active | AID 624352, 2012 | inhibition, % at 18.8 µM;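 active = inhibition of the luminescence signal of 40% or more relative to plate controls, in a single-dose primary screen at 18.75 µM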
TROY NFkB inh – inhibitors of TROY-driven NF-kB signaling, primary screen, Q293 LMP1-TROYcd cells, NF-kB luciferase, uHTS; Q293 LMP1-TROYcd NF-kB luciferase reporter, 4 h; AID 1347056, 2019; 0.98% of 360,000 active; inhibition, % at 10 µM;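 active = compounds whose plate-normalised and pattern-corrected inhibition of the luciferase reporter signal at the single screening dose is 50% or more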
An asterisk follows results filed as active; x = no result given.

SMILES	TWEAK-Fn14 inh	Peg3 promoter	KKLEB cytotox	CF NFkB block	HIF-2a block	TROY NFkB inh
CN(C)c1ccc(/C=C(\Cl)c2nc3ccccc3s2)cc1	92*	34	-28	-21	25	73*
COc1ccc(NC(=O)Nc2nc(C(N)Cc3ccc(C(F)(F)F)cc3)cs2)cc1 (configuration not stated)	24	98*	-17	28	2	2
Cc1ccnc(NC(=O)c2cccc(S(=O)(=O)N3CCCC3)c2)c1	2	-40	20	10	-54	8
Cc1nc(NC(=O)c2cccc(-c3cc4ccccc4oc3=O)c2)ccc1Br	-42	79*	-6	7	-55	-68
Cc1ccc(-n2cc(CNCCc3ncc(C)[nH]3)c(-c3ccc(F)cc3)n2)cc1	-9	57*	-10	6	-54	-5
Cc1cc(C(=O)COC(=O)c2ccc(O)cc2)c(C)n1CC1CCCO1 (configuration not stated)	50	-171	7	-7	-164	62*
COc1ccc(NC(=O)c2cc(S(=O)(=O)N3CCCC3)ccc2C)cn1	7	5	4	7	7	-2
Cc1ccc(S(=O)(=O)N2CCN(C(=O)CCC(=O)OCC(=O)Nc3cccc(C#N)c3)CC2)cc1	-14	9	4	-7	4	-9
Cc1ccc(-c2nc3cc(NC(=O)C(C)C)ccc3o2)cc1	61*	-178	-2	-1	-143	53*
OC(COc1c(F)cc(Br)cc1F)CN1CCc2ccccc2C1 (configuration not stated)	-3	2	-18	9	6	23
O=[N+]([O-])c1ccc2nc(NS(=O)(=O)c3ccc(F)cc3)sc2c1	11	15	3	-35	2	0
O=C(CCC1CCCN(C(=O)c2ccccc2Cl)C1)N1CCN(c2ccccn2)CC1 (configuration not stated)	-7	11	10	7	-6	4
CCN(CC(=O)Nc1ccccc1OC)C(=O)CSCc1ccc(C)cc1	-18	5	-20	4	12	6
Cn1c(SCC(=O)N2CCOCC2)nnc1-c1ccncc1	-2	-1	9	0	4	0
OCC#Cc1cnc2ccccc2c1	-6	-21	1	-23	-30	-29
CC(NC(=O)COC(=O)CN1C(=O)NC2(CCCC2)C1=O)c1ccc(F)cc1 (configuration not stated)	-5	18	1	15	8	15
CN(C)S(=O)(=O)c1cccc(NC(=S)Nc2cccc3cnccc23)c1	73*	7	-4	73*	-8	44
Cc1ccc(NC(=O)c2cc(NC(=O)c3ccco3)ccc2N2CCOCC2)cc1	11	0	-7	0	0	-14
N#Cc1c(SCc2ccc(Cl)cc2)sc(C(=O)c2ccccc2)c1N	89*	-44	-4	8	-13	-1
O=C(NCc1ccccc1)NC(=O)c1ccc(Cl)cc1	-15	-10	10	-19	-14	-24
Cc1ccc(N(C)S(=O)(=O)c2cccc(C(=O)OCC(=O)c3c(N)n(C)c(=O)n(C)c3=O)c2)cc1	38	32	-18	-5	16	52*
COc1cccc(S(=O)(=O)NCc2ccc(C(=O)Nc3ccc(Cl)cc3)cc2)c1	41	9	-4	-28	4	36
CC(CCc1ccccc1)NC(=O)COC(=O)c1ccc([N+](=O)[O-])cc1 (configuration not stated)	21	-7	0	-21	16	-19
CCN(CC)S(=O)(=O)c1ccc(Cl)c(NC(=S)NC(=O)C2CCCC2)c1	56*	36	6	2	12	55*
Cn1cc(C(=O)c2ccc(Cl)cc2Cl)cc1C(=O)N/N=C(\N)COc1ccc(Cl)cc1	-10	53*	1	5	30	44
CN(CC1CCCO1)S(=O)(=O)c1ccc(C(=O)Nc2nc3cc4c(cc3s2)OCO4)cc1 (configuration not stated)	53*	-15	17	-31	-25	30
